Screens from PubChem BioAssay.
GLP1R inv ag = inverse agonists of human GLP-1 receptor. P43220. HEK293 GLP-1R CRE-luciferase, luminescence, 24 h; GLP-1R form is constitutively active. Potency, µM (doses to about 38.3 µM), for inactives: at the highest dose activity change, negative = inhibition, most hits filed as inhibitors. actives 1.6% (n = 410,000). AID 624417; also: potency is read from the fitted curve at half-maximal effect; % is scaled to controls: 0 for no effect and ±100 for the full control effect; nearly all actives have a fitted effect of over 55% in size
Target sequence (P43220 whole entry, looked up): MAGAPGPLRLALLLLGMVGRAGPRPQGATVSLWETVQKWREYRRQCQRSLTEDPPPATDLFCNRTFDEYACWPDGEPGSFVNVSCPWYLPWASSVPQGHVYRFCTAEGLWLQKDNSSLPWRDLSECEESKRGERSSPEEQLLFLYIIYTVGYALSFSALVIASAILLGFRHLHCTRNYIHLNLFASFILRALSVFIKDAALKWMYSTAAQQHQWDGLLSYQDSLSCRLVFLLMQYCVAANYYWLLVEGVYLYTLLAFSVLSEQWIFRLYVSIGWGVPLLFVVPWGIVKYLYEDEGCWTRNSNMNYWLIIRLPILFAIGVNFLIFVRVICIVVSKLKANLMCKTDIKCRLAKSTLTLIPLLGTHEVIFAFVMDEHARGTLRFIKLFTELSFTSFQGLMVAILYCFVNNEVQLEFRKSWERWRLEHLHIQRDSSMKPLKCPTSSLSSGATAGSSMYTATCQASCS
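Seeding at 200 cells/uL, 12 h culture, 24 hr compound treatment, then luciferase reagent and a luminescence read; cells are HEK293 stably expressing a constitutively active GLP-1R plus cAMP-responsive luciferase.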
GLP-1R agonist = activates the human GLP-1 receptor. HEK293 GLP-1R CRE-luciferase, luminescence, 4-6 h; cells express a hypersensitive GLP-1R form. Potency, µM (top dose mostly 45.6 µM), for the others: at the highest dose activation, hits mostly activators. actives 0.007% (n = 380,000). AID 624172; also: potency is read from the fitted curve at half-maximal effect; % of control where 0% means no effect
PTHR1 agonist = activates the human parathyroid hormone receptor PTHR1; HEK293 GP2 PTHR1 cells, GloSensor cAMP luminescence, 1 h; Potency, µM (series often up to 115 µM), without a hit: top-dose activation, hits mostly activators; actives 0.075% (n = 410,000); also: potency is read from the fitted curve at half-maximal effect; nearly all actives have a fitted effect of over 55% in size
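HEK-293-derived GP2 cells expressing PTHR1 and a GloSensor cAMP reporter, 3,000/well, plated overnight, given luciferin plus IBMX (each 0.5 mM as added) for 1 h at 37 °C, then compound for 1 h at 37 °C. Luminescence was read after 15 min at room temperature.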
TRHR enhancer = allosteric enhancers of human TRH receptor. P34981. TRHR cells, fluo-8 calcium fluorescence, EC20 TRH enhancement. enhancement, % at 2 µM. actives 0.66% (n = 360,000); in the data active = enhancement above about 30%; also: 0% is about no effect
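Enhancer read-out: after compound pinning and an initial kinetic agonist-mode read, an EC20 of TRH (10 nM final) was injected and fluo-8 calcium signal (Ex 480/Em 530) followed at 1 s/cycle for 100 cycles in TRHR-expressing cells.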
TRHR agonist = activates the human TRH receptor; actives 0.18% (n = 360,000); AID 493084; P34981; activation, % at 2 µM; TRHR cells, calcium flux fluo-8, FDSS agonist mode; in the data active = activation above about 30%; also: 0% is about no effect
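Read-out: compound-evoked intracellular calcium rise in TRHR cells, fluo-8 dye, kinetic FDSS fluorescence at 1 s/cycle following a 10-cycle baseline. Cells cultured overnight before dye loading (30 min–1.5 h, RT).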
GLP1R cytotox = cytotoxicity counter-screen for GLP-1 receptor inverse agonists. HEK293 cAMP-luciferase reporter cells, luminescence, 24 h. actives 0.13% (n = 410,000). AID 624418. Potency, µM (titrated, usually from 38.3 µM), without a hit: at the highest dose activity change, negative = inhibition, usual class: inhibitors;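 also: loss of luciferase light is scored as toxicity; potency is read from the fitted curve at half-maximal effect; % is scaled to controls: 0 for no effect and ±100 for the full control effect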
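Step one: seed cells (200 cells/uL, DMEM with 10% Nu serum, 1% pen-strep). Step two: 12-hour incubation at 37 deg C. Step three: pin 23 nL compound, incubate 24 hr. Step four: add luciferase reagent, read luminescence 12 min later.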
* hit, by the source's call; i = inactive; ? = inconclusive; . = no result given; [ ] = another dose, or the depositor's remark. This is a sample that favours compounds with a hit; in the whole collection about 2.4% have one here. Unless noted, calls follow the shape of the dose curve; as a rule, active = well fitted curve in the direction sought with a large enough effect; inconclusive = small, poorly fitted or top-dose-only effect, or another doubt; inactive = no such curve, though single readings can be large; an effect the other way counts as inactive or inconclusive.

SMILES	GLP1R inv ag	GLP-1R agonist	PTHR1 agonist	TRHR enhancer	TRHR agonist	GLP1R cytotox
Cc1ccc(-n2c(=O)c3c(c4cc(C)ccc4n3C)n(CC(=O)NCC3CCCO3)c2=O)cc1 (stereo not given)	9%	-2%	-39%	5	-1	-13%
Cn1nnnc1SCCNCc1cc(Br)ccc1OCc1ccccc1Cl	10µM*	-2%	-4%	-9	3	-13%
CCCn1nnnc1NCc1ccc(N(CC)CC)cc1	-16%	9%	i	-9	0	1%
O=C(Nc1ccc2c(c1)OCO2)c1csc([C@@H]2O[C@H](CO)[C@H](O)[C@H](O)[C@H]2O)n1	10%	0%	0%	.	.	3%
Cc1ccc(Cl)cc1-n1ncc2c(NCCCc3ccccc3)ncnc21	11µM*	.	-39%	-5	1	-1%
CCOC(=O)Nc1ccc2c(c1)C(=NNC(N)=S)c1ccccc1-2	?	-18%	-39%	.	.	4µM*
CCCOc1cccc(NC(=O)c2c(-c3ccccc3)noc2C)c1	?	-4%	i	-4	1	-5%
CN1/C(=C\C(=S)NC(=O)c2ccccc2Cl)C(C)(C)c2ccccc21	-14%	3%	-25%	-7	1	8%
C=CCC[C@@H](Cc1ccc(F)cc1)C(=O)OC[C@@H](Cc1c[nH]c2ccccc12)NC(=O)[C@H](CC=C)CC(=O)N(CCO)Cc1ccccc1	?	-7%	i	.	.	-1%
COc1cc([N+](=O)[O-])ccc1NC(=O)N1CCC2(CC1)Nc1cc(F)ccc1-n1cccc12	11µM*	.	-19%	6	0	-21%
Cn1c(=O)c(NC2CCCCC2)c2c3c(cccc31)C(=O)c1ccccc1-2	10µM*	-2%	i	5	219*	i
CCN(CCO)CCCC(C)Nc1ccnc2cc(Cl)ccc12 (stereo not given)	.	0%	.	.	.	.
Cc1cc2nc(-c3ccc[nH]c3=O)[nH]c2cc1C	3.5µM*	16%	-10%	0	0	74%
CC(Nc1nc(N2CCNCC2)nc2ccccc12)c1ccccc1 (stereo not given)	11µM*	0%	-16%	-6	0	?
COc1ccc(C(=O)NCC(c2ccco2)N2CCc3ccccc32)c(OC)c1 (stereo not given)	8.9µM*	17%	-5%	-11	0	-2%
Cc1cccc(CSCCNC(=O)Nc2ccccc2)c1	?	-3%	-11%	0	-1	-20%
ON=C1c2cc(OCCN3CCCCC3)ccc2-c2ccc(OCCN3CCCCC3)cc21	13µM*	-22%	i	4	1	3.5µM*
CS(=O)(=O)N1CCC(Oc2ccccc2C(=O)N2CCCCC2CO)CC1 (stereo not given)	15%	3%	-24%	-11	0	-8%
Cc1ccc(Cl)cc1-n1ncc2c(NCCC3=CCCCC3)ncnc21	8.9µM*	.	-23%	-2	3	-8%
CC(=O)Nc1ccc(Nc2c3c4c(cccc4n(C)c2=O)C(=O)c2ccccc2-3)cc1	53%	3%	-13%	-6	5	0%[1.53 µM]
COc1cc(/C=C2/CCCC(C(=O)C(F)(F)F)=C2O)ccc1O	31%	10%	-14%	-1	2	-1%
CC(NC(=O)c1cc(COc2ccc3ncccc3c2)on1)c1ccc(F)cc1 (stereo not given)	1.8µM*	10%	-48%	-1	1	-7%
CCOC(=O)N1CCC(NC(=O)c2ccc3c(c2)N(Cc2ccccc2)C(=O)c2ccccc2S3=O)CC1 (stereo not given)	5%	1%	-18%	6	-1	1%
Cc1nc2cc3ccccc3cc2n1C	14%	-1%	0%	5	0	-13%
Cc1ccc2c(=O)cc(C(=O)Nc3cccc(C(F)(F)F)c3)oc2c1C	3%	.	i	1	1	4%
